# Where “and” joins values, the source holds several entries; their conditions need not be identical. Equal values may be shown once. Calls of active or inactive are those of the source. Unless noted, no stated cut-off is given here; in the data, active means inhibition above about 80%; inactive means the rest.
# Key:
# [1] = viability loss with induced miR-34 in A549 – imaging, A549 dox-inducible miR-34, nuclei and caspase counts, primary screen (AID 1347080;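 active means compounds whose cell count with miR-34 switched on is under 0.7 times the count with it off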); conditions: A549 miR-34 inducible, Hoechst nuclei count, 48 h
# [2] = MELAS cybrid and Rieske KO viability enhancers – cell-based, MELAS cybrids, Rieske KO mouse fibroblasts, CellTiter-Glo, primary screen (AID 1508586;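 active means mean z-score across replicates of 1.96 or higher in either the MELAS or the Rieske mutant cell line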;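 further: z relative to plate mean and SD of compound and empty wells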); conditions: low glucose
# [3] = galactose survival enhancers in mitochondrial complex I cybrids – cell-based, galactose medium, ATP luminescence, primary screen (AID 1645843;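 active means z-score of at least 1.8 in each of two replicates, scored against plate mean and spread of sample wells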;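 further: positive z means more ATP and so rescue of galactose-driven cybrid death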); conditions: complex I mutant cybrid cells, 72 h, stronger effect = higher value
# [4] = growth inhibition, single agent or in combination, cell-based, chromothripsis tumors, cisplatin or BGB combos (AID 1671449); conditions: LFS_MB_P medulloblastoma cells;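 further: cells exposed for 96 hours; 0% = vehicle DMSO and 100% = killing by high DMSO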
# [5] = growth inhibition, single agent and combos, cell-based, chromothripsis tumors, cisplatin or BGB combos (AID 1671450); conditions: HDN33 neuroblastoma cells, stronger effect = higher value;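 further: cells exposed to compound for four days; 0% = vehicle DMSO and 100% = cell killing by high DMSO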
# [6] = growth inhibition, single agents and combos, ICB984, cell-based, cisplatin or BGB combos, synergistic combos for chromothripsis tumors (AID 1671451; call rule not given here;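 further: cells exposed for 96 hours before readout; 0% = vehicle DMSO and 100% = killing by high DMSO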); conditions: ICB984 medulloblastoma cells, drug combinations, stronger effect = higher value
# [7] = growth inhibition, single agents and combos, LFS_MB_1R, cell-based, cisplatin or BGB combos, synergistic combos for chromothripsis tumors (AID 1671452); conditions: LFS_MB_1R medulloblastoma cells, stronger effect = higher value;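 further: cells exposed for 96 hours before readout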
# [8] = growth inhibition, single agents and combos, HTB85, cell-based, BGB or cisplatin IC20 combos, synergistic combos for chromothripsis tumors (AID 1671453); conditions: HTB85 osteosarcoma cells, drug combinations, stronger effect = higher value;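 further: cells exposed for 96 hours before readout; 0% = vehicle DMSO and 100% = high DMSO killing control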
# [9] = growth inhibition, single agents and combos, CRL2098, cell-based, BGB or cisplatin IC20 combos, synergistic combos for chromothripsis tumors (AID 1671454); conditions: CRL2098 osteosarcoma cells, drug combinations, stronger effect = higher value;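 further: cells exposed for 96 h before readout; 0% = vehicle DMSO and 100% = killing by high DMSO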
# [10] = growth inhibition, single agents and combos, HD-MB03, cell-based, BGB or cisplatin IC20 combos, synergistic combos for chromothripsis tumors (AID 1671455; in the data active means inhibition above about 83%;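 further: 0% = vehicle DMSO and 100% = high DMSO as cytotoxic control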); conditions: HD-MB03 medulloblastoma cells, stronger effect = higher value
# [11] = growth inhibition, single agents and combos, UWB1.289, cell-based, BGB or cisplatin combos, synergistic combos for chromothripsis tumors (AID 1671456); conditions: UWB1.289 ovarian carcinoma cells, stronger effect = higher value;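 further: cells exposed to compound for four days; 0% = vehicle DMSO and 100% = killing by high DMSO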
# [12] = growth inhibition, single agents and combos, LFS_MB_2R, cell-based, cisplatin combos, synergistic combos for chromothripsis tumors (AID 1671457); conditions: LFS_MB_2R medulloblastoma cells, stronger effect = higher value;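 further: cells exposed to compound for four days before readout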
# [13] = growth inhibition, MDA-MB-436, cell-based, BGB or cisplatin combos, synergistic combos for chromothripsis tumors (AID 1671458; call rule not given here;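 further: cells exposed for 96 hours; 0% = vehicle DMSO and 100% = killing by high DMSO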); conditions: MDA-MB-436 breast carcinoma growth inhibition, drug combinations, stronger effect = higher value
# [14] = UWB1.289_BRCA1 ovarian cancer growth, cell-based, BGB or cisplatin combinations (AID 1671459); conditions: UWB1.289 BRCA1 ovarian carcinoma, drug combinations, stronger effect = higher value
# [15] = drug combination toxicity in non-malignant astrocytes – cell-based, BGB or cisplatin IC20 combos, cytotoxicity control for chromothriptic childhood tumor combination screen (AID 1671460); conditions: Human astrocytes, viability inhibition, drug combinations, at 0.5 µM, stronger effect = higher value;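 further: cells exposed to compounds for 96 hours before viability readout; 0% = vehicle and 100% = killing control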
# [16] = BT084 cell growth, single and combined drugs, ICGC_MB145, cisplatin and BGB IC40 combos (AID 1671461); conditions: BT084 medulloblastoma cells, drug combinations, stronger effect = higher value;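 further: cells exposed to drugs for 96 hours; 0% = vehicle DMSO and 100% = high DMSO full killing control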
# [17] = RCMB18 cell growth, single agent and combined, cisplatin and BGB IC40 combos (AID 1671462); conditions: RCMB18 medulloblastoma cells, stronger effect = higher value;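 further: cells exposed to compound for four days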
# [18] = CRL1545 cell growth, single agent and combined, cisplatin and BGB IC20 combos (AID 1671464); conditions: CRL1545 osteosarcoma cells, stronger effect = higher value;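 further: cells exposed to compound for 96 hours before readout; 0% = vehicle DMSO and 100% = high DMSO killing control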
# [19] = measured here: combination with BGB IC40, at 0.05 µM
# [20] = measured here: with BGB IC20 combination, at 0.5 µM
# [21] = measured here: with cisplatin IC20 combination, at 0.5 µM
# [22] = measured here: combination with cisplatin, at 0.5 µM
# [23] = measured here: combination with cisplatin, at 5 µM
structure (smiles),measurement,setting,value
Nc1ccn(C2CCC(CO)O2)c(=O)n1 (stereo not given),fold change,"[1]; stronger effect = lower value, cell number ratio, induced over uninduced",0.958 (inactive) and 0.921 (inactive)
same,fold change,[1]; measured here: relative caspase fold change +Dox/-Dox,1.84 and 0.793
same,cell count,"[1]; measured here: total cells with miR-34 induction, stronger effect = lower value",9800 and 8610
same,cell count,[1]; measured here: total cells without miR-34 induction,10200 and 9350
same,z-score,"[2]; MELAS cybrid survival, CellTiter-Glo 48 h, stronger effect = higher value",-0.101 (inactive)
same,z-score,"[2]; Rieske KO mouse fibroblast survival, CellTiter-Glo 72 h",0.566
same,z-score,[3],0.445 (inactive)
same,inhibition,"[4]; at 0.5 µM, stronger effect = higher value",-21% (inactive)
same,inhibition,"[4]; measured here: combination with BGB IC20, at 0.005 µM",-12.9%
same,inhibition,"[4]; measured here: combination with BGB IC40, at 0.005 µM",8.5%
same,inhibition,[4]; [19],-10.6%
same,inhibition,"[4]; measured here: combination with cisplatin, at 0.5 µM, stronger effect = higher value",-35%
same,inhibition,"[4]; measured here: combination with cisplatin, at 5 µM, stronger effect = higher value",-13%
same,inhibition,"[5]; BGB combo, at 5 µM",-33.4%
same,inhibition,[5]; at 0.5 µM,-28.1% (inactive)
same,inhibition,"[5]; cisplatin combo, at 5 µM",-14%
same,inhibition,[5]; [20],-28.7%
same,inhibition,[5]; [21],-15.2%
same,inhibition,"[5]; single agent, at 5 µM",-52.9%
same,inhibition,"[6]; BGB IC20 combo, at 0.005 µM",-1.06%
same,inhibition,"[6]; BGB IC40 combo, at 0.005 µM",-15.6%
same,inhibition,"[6]; BGB IC40 combo, at 0.05 µM",-24.6%
same,inhibition,[6]; at 0.5 µM,-11.4% (inactive)
same,inhibition,"[6]; cisplatin combo, at 0.05 µM",-24.6%
same,inhibition,"[6]; cisplatin combo, at 0.5 µM",-24.3%
same,inhibition,"[6]; cisplatin combo, at 5 µM",15.2%
same,inhibition,"[6]; measured here: 5 uM single agent, at 5 µM",-2.52%
same,inhibition,[7]; at 0.5 µM,-18.2% (inactive)
same,inhibition,[7]; [19],-11.6%
same,inhibition,[7]; [22],-19.1%
same,inhibition,[7]; [23],-44%
same,inhibition,[8]; at 0.5 µM,-28.2% (inactive)
same,inhibition,"[8]; measured here: with BGB IC20, at 0.5 µM",-29.8%
same,inhibition,"[8]; measured here: with BGB IC20, at 5 µM",-10%
same,inhibition,"[8]; measured here: with cisplatin IC20, at 0.5 µM",-43.4%
same,inhibition,"[8]; measured here: with cisplatin IC20, at 5 µM",-30.1%
same,inhibition,"[8]; single agent, at 5 µM",-16.7%
same,inhibition,[9]; at 0.5 µM,-61.6% (inactive)
same,inhibition,"[9]; measured here: combination with BGB at IC20, at 0.5 µM",-74.6%
same,inhibition,"[9]; measured here: combination with cisplatin at IC20, at 0.5 µM",-68.6%
same,inhibition,[10]; at 0.5 µM,-9.09% (inactive)
same,inhibition,"[10]; measured here: combo with BGB at IC20, at 0.5 µM",-13.9%
same,inhibition,"[10]; measured here: combo with cisplatin at IC20, at 0.5 µM",-16.6%
same,inhibition,[11]; at 0.5 µM,7.61% (inactive)
same,inhibition,"[11]; measured here: inhibition with BGB combination, at 0.05 µM",-29.4%
same,inhibition,"[11]; measured here: inhibition with cisplatin combination, at 0.05 µM",-3.05%
same,inhibition,[12]; at 0.5 µM,-6.12% (inactive)
same,inhibition,[12]; [22],0.862%
same,inhibition,[12]; [23],2.6%
same,inhibition,[13]; at 0.5 µM,-21.2% (inactive)
same,inhibition,"[13]; measured here: BGB combination, at 0.5 µM",-29.5%
same,inhibition,"[13]; measured here: BGB combination, at 5 µM",-21.7%
same,inhibition,"[13]; measured here: cisplatin combination, at 0.5 µM",-25.6%
same,inhibition,"[13]; measured here: cisplatin combination, at 5 µM",-2.99%
same,inhibition,"[14]; BGB combination, concentration series, at 5 µM",-17.4%
same,inhibition,[14]; at 0.5 µM,-16.8% (inactive)
same,inhibition,"[14]; cisplatin combination, concentration series, at 5 µM",-7.33%
same,inhibition,[15],-3.66% (inactive)
same,inhibition,[15]; measured here: combo with BGB IC20,2.88%
same,inhibition,[15]; measured here: combo with cisplatin IC20,-17%
same,inhibition,[16]; at 0.5 µM,-0.679% (inactive)
same,inhibition,"[16]; cisplatin combination, at 0.5 µM",-0.865%
same,inhibition,"[16]; cisplatin combination, at 5 µM",-52%
same,inhibition,"[16]; measured here: BGB IC40 combination 0.05 uM, at 0.05 µM",24%
same,inhibition,"[16]; single agent, at 5 µM",-28.3%
same,inhibition,[17]; at 0.5 µM,-1.7% (inactive)
same,inhibition,"[17]; cisplatin combo, at 5 µM",11.7%
same,inhibition,"[17]; measured here: BGB IC40 combination, at 0.05 µM",-6.98%
same,inhibition,[17]; [22],-10.2%
same,inhibition,"[17]; single agent, at 5 µM",-30.2%
same,inhibition,[18]; at 0.5 µM,-50% (inactive)
same,inhibition,[18]; [20],-14.8%
same,inhibition,[18]; [21],-67.7%
same,inhibition,"[18]; single agent, at 0.05 µM",32.2%
same,inhibition,"[18]; single agent, at 5 µM",11.1%
